From PubChem BioAssay AID1159580 (chemical genetic matrix, 2015)
The whole screen tested about 5,500 compounds, of which about 2,000 (36%) were called active. About 18% were inconclusive and are not listed. Rule as the data show it: active = normalized growth mostly below about 0.91 (no sharp cut-off); inconclusive = no clear call, values can overlap the other calls; inactive = mostly above about 0.92. The list shows a part of the results.

Assay: chemical genetic growth profiling, strain panel (AID 1159580);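 also: tested at 20 µM; growth read once vehicle control cultures reached saturation at 30 °C; 1 = growth at the plate median or of vehicle wells; lower values mean less growth of the strain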
Conditions: S. cerevisiae deletion strains, growth OD

Measured: normalized growth

Clc1ccc(C(OCCN2CCCCC2)c2ccccc2)cc1 (stereo not drawn)
active: locus YBR021W, strain FUR4, hits give low values 0.833 | locus YDR137W, strain rgp1, hits give low values 1.21 [resistant] | locus YDR388W, hits give low values 0.924
inactive: locus YAL013W, strain DEP1, hits give low values 1 | locus YAL021C, strain ccr4, hits give low values 0.954 | locus YAL026C, strain drs2, hits give low values 1.02 | locus YAL030W, strain snc1, hits give low values 1.01 | locus YBL061C, strain skt5, hits give low values 1.02 | locus YBR009C, strain hhf1, hits give low values 1 | locus YBR023C, strain chs3, hits give low values 1.02 | locus YBR171W, strain sec66, hits give low values 1.02 | locus YBR229C, strain ROT2, hits give low values 0.999 | locus YBR231C, strain swc5, hits give low values 1.01 | locus YBR279W, strain paf1, hits give low values 1.02 | locus YCL011C, strain gbp2, hits give low values 1.03 | locus YCL016C, strain dcc1, hits give low values 1.03 | locus YCL029C, strain bik1, hits give low values 1.01 | locus YCL061C, strain MRC1, hits give low values 1.02 | locus YCL069W, strain vba3, hits give low values 1.02 | locus YCR088W, strain abp1, hits give low values 1.02 | locus YDL005C, strain med2, hits give low values 1.01 | locus YDL035C, strain GPR1, hits give low values 0.986 | locus YDL040C, strain nat1, hits give low values 1.02 | locus YDL074C, strain BRE1, hits give low values 0.947 | locus YDL101C, strain DUN1, hits give low values 1 | locus YDL134C, strain PPH21, hits give low values 0.995 | locus YDL185W, strain tfp1, hits give low values 1 | locus YDL192W, strain arf1, hits give low values 1.01 | locus YDR001C, strain nth1, hits give low values 1.02 | locus YDR069C, strain doa4, hits give low values 0.969 | locus YDR101C, strain arx1, hits give low values 0.982 | locus YDR150W, strain NUM1, hits give low values 1.01 | locus YDR159W, strain sac3, hits give low values 1.03 | locus YDR162C, strain NBP2, hits give low values 0.993 | locus YDR195W, strain ref2 1.07 | locus YDR297W, strain sur2, hits give low values 1.03 | locus YDR318W, strain mcm21, hits give low values 0.983 | locus YDR334W, strain swr1, hits give low values 1.03 | locus YDR335W, strain msn5, hits give low values 1.03 | locus YDR392W, strain spt3, hits give low values 1.04 | locus YDR502C, strain sam2, hits give low values 0.983 | locus YEL003W, strain gim4, hits give low values 1.01 | locus YEL037C, strain rad23, hits give low values 1.02 | locus YEL061C, strain CIN8 (second series), hits give low values 1.03 | locus YEL061C, strain CIN8, hits give low values 1.01 | locus YER015W, strain faa2, hits give low values 1.02 | locus YER016W, strain bim1, hits give low values 1.02 | locus YER110C, hits give low values 1 | locus YER111C, strain swi4, hits give low values 1.01 | locus YER155C, strain BEM2 (second series), hits give low values 1.01 | locus YER155C, strain BEM2, hits give low values 1 | locus YER167W, strain BCK2, hits give low values 0.998 | locus YFR010W, strain ubp6, hits give low values 0.986 | locus YGL078C, strain dbp3, hits give low values 0.99 | locus YGL086W, strain mad1, hits give low values 0.974 | locus YGL167C, strain pmr1, hits give low values 1.02 | locus YGL173C, strain kem1, hits give low values 1.01 | locus YGL227W, strain vid30, hits give low values 1.02 | locus YGL240W, strain doc1, hits give low values 1.02 | locus YGL248W, strain PDE1, hits give low values 0.99 | locus YGL253W, strain hxk2, hits give low values 1.02 | locus YGR078C, strain PAC10, hits give low values 0.977 | locus YGR135W, strain pre9, hits give low values 0.951 | locus YGR229C, strain SMI1, hits give low values 0.901 | locus YGR252W, strain gcn5, hits give low values 0.888 | locus YHR013C, strain ard1, hits give low values 0.895 | locus YHR027C, strain rpn1, hits give low values 1.03 | locus YHR030C, strain SLT2, hits give low values 1 | locus YHR079C, strain IRE1 (second series), hits give low values 0.994 | locus YHR094C, strain hxt1, hits give low values 0.997 | locus YHR129C, strain ARP1, hits give low values 1 | locus YHR142W, strain chs7, hits give low values 1.01 | locus YHR200W, strain rpn10, hits give low values 0.989 | locus YIL066C, strain RNR3, hits give low values 0.988 | locus YIL073C, strain SPO22, hits give low values 1.12 | locus YIL125W, strain kgd1, hits give low values 1 | locus YIR030C, strain dcg1, hits give low values 0.996 | locus YJL092W, strain hpr5, hits give low values 1.02 | locus YJL095W, strain BCK1 (second series), hits give low values 1.03 | locus YJL095W, strain BCK1, hits give low values 0.913 | locus YJL115W, strain asf1, hits give low values 1.02 | locus YJL129C, strain trk1, hits give low values 1.04 | locus YJL134W, strain LCB3, hits give low values 1 | locus YJL154C, strain vps35, hits give low values 1.01 | locus YJL164C, strain tpk1, hits give low values 1.02 | locus YJL166W, strain qcr8, hits give low values 1.01 | locus YJL168C, strain set2, hits give low values 1 | locus YJL187C, strain SWE1 (second series), hits give low values 0.983
